MEKK2mut PB1 HTS: signal of MEK5 binding to mutant human MEKK2 PB1 domain; bead flow cytometry, Alexa488-MEK5 binding to MEKK2 mutant; percent response, % at 10 µM; actives 0.35% (n = 290,000); AID 1530; in the data active means percent response above about 24%, passing the limit was not always enough
MEKK2wt PB1 HTS: raises or lowers MEK5 binding to wildtype human MEKK2 PB1 domain; binding response (% of control), % at 10 µM; Q9Y2U5; actives 1.1% (n = 290,000); bead flow cytometry, Alexa488-MEK5 binding to MEKK2 WT; actives lie on both sides; in the data active means binding response below about 67% or above about 130%
MEKK3 PB1 HTS: MEKK3-MEK5 PB1 interaction, increase or decrease; binding response (% of control), % at 10 µM; actives 1.4% (n = 290,000); Q99759; AID 1529; bead-based flow cytometry, Alexa488-MEK5 binding to MEKK3; actives lie on both sides; 0 = blocked by unlabeled MEK5, 100 = vehicle;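 active means binding response more than 3 SD above or below the average of its plate-row segment, actives on both sides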;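 further: Alexa488 bead fluorescence after subtracting the streptavidin-only scavenger bead signal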
Target sequence (Q99759 whole entry, looked up): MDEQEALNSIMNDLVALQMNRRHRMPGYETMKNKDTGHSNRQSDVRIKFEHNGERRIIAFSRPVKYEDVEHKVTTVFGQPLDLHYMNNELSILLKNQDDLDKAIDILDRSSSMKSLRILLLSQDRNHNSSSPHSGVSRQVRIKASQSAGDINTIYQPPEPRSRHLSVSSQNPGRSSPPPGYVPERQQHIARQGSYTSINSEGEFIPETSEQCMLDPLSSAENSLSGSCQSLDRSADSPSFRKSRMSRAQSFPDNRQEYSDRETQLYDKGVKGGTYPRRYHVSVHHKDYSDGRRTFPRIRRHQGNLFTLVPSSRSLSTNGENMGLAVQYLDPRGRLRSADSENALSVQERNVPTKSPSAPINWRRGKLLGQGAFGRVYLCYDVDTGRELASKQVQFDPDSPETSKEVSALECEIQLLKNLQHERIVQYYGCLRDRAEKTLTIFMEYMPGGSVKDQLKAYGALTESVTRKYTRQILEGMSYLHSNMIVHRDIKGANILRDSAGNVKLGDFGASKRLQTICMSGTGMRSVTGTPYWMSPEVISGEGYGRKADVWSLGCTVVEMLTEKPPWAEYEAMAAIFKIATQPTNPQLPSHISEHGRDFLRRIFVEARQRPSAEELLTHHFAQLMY
SUMO Mot1 rescue: inhibitors of SUMOylation pathway: yeast Mot1-301 growth rescue; S. cerevisiae Mot1-301 growth rescue, ATP luminescence, 38.5C; percent above DMSO median, 100 means doubled; growth rescue, % at 18.8 µM; actives 1% (n = 320,000); AID 2716;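 active means every valid replicate shows activation above 250% relative to neutral control wells; inactive means the rest, any valid replicate at or below 250%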;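 further: OY570 slx delta 5 strain wells were the positive control but not used for scaling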
CHT allo act: human CHT allosteric activation | Q9GZV3 | AID 488977 | CHT-expressing cells, membrane potential dye, choline EC20; active compounds read high; LV-AA mutant CHT in HEK293 cells | B-score at 10 µM | actives 0.49% (n = 310,000);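 active means initial fluorescence not abnormally high and integrated response B-score, plate-corrected, over 3 SD above library mean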
CHT block: inhibits the human high affinity choline transporter. Q9GZV3. AID 488975. B-score at 10 µM. actives 0.86% (n = 310,000). CHT-expressing cells, membrane potential dye, choline response; active compounds read low;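 active means B-score over 3 SD under the library average, and starting fluorescence ratio not unusually high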;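 further: choline stimulus applied at its EC90 after an EC20 pre-addition; B-score computed on integrated fluorescence ratio after choline addition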
MEKK2wt confirm: raises or lowers MEK5 binding to wildtype human MEKK2, retest; shares compounds with MEKK3 PB1 HTS; bead flow cytometry, Alexa488-MEK5 binding to MEKK2 WT; actives lie on both sides; binding response (% of control), % at 10 µM; actives 2.4% (n = 5,900); in the data active means binding response below about 16% or above about 210%; inactive means in between
MEKK2mut confirm: signal of MEK5 binding to mutant human MEKK2, retest. shares compounds with MEKK3 PB1 HTS. bead flow cytometry, Alexa488-MEK5 binding to MEKK2 mutant. percent response, % at 10 µM. actives 2% (n = 5,900). AID 1893; in the data active means percent response mostly above about 71%, no sharp cut-off; inactive means mostly below about 38%;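 further: higher means compound restores mutant binding toward wildtype level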
MEKK3-MEK5 inh: confirmation of inhibitors of MEK5 binding to human MEKK3 | shares compounds with MEKK3 PB1 HTS | bead flow cytometry, Alexa488-MEK5 binding to MEKK3; active compounds read low | binding response (% of control), % at 10 µM | actives 1.8% (n = 5,900);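 active means binding response below 72% of control, or above a set upper limit, though filed actives all read lower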;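 further: 100% = DMSO only wells and 0% = binding blocked by excess unlabeled MEK5; lower values mean stronger disruption of MEK5 binding to MEKK3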
* hit, by the source's call; i = inactive; nt = no result given; [ ] = another dose, or the depositor's remark. Hits are enriched below; roughly 4.1% of the tested compounds scored in any of these assays.

SMILES	MEKK2mut PB1 HTS	MEKK2wt PB1 HTS	MEKK3 PB1 HTS	SUMO Mot1 rescue	CHT allo act	CHT block	MEKK2wt confirm	MEKK2mut confirm	MEKK3-MEK5 inh
CCc1ccc(OCC(=O)N/N=C(\C)c2ccc3c(c2)OCCO3)cc1	0.0	102.0	131.0*	11.9	i	i	104.0	-1.0	103.0
COc1ccc(CNCCC(c2ccc(OC(C)C)cc2)c2ccccc2OC)cc1OC (stereo not drawn)	28.0*	156.0*	112.0	-2.4	i	i	148.0	27.0	112.0
Cc1ccc(C(=O)CSc2nnc(-c3ccccc3)o2)cc1	-2.0	-2.0*[inhibitor]	1.0*[inhibitor]	4.7	i	i	99.0	0.0	103.0
Cc1ccccc1Cn1cnc2c([N+](=O)[O-])c(C)c(C)cc21	-1.0	97.0	98.0	3.3	i	i	nt	nt	nt
Clc1cc(Br)ccc1OCCOCCN1CCCC1	12.0	118.0	108.0	71.1	i	i	nt	nt	nt
Cc1ccc(NC(=O)N2CCCC2C(=O)Nc2ccc3c(c2)OCCO3)cc1 (stereo not drawn)	0.0	105.0	98.0	171.8	i	i	nt	nt	nt
COc1ccccc1CNC(=O)COc1cccc(-n2cnnn2)c1	nt	nt	nt	19.2	i	i	nt	nt	nt
COc1ccc(NS(=O)(=O)c2csc(C(=O)N3CCCC3)c2)c(OC)c1	-3.0	102.0	100.0	-9.2	i	i	nt	nt	nt
N#C/C(=C(/O)COC(=O)c1ccc(C#N)cc1)c1nc2ccccc2s1	0.0	-1.0*[inhibitor]	94.0	-9.7	i	i	96.0	1.0	98.0
O=C(Cn1c(-c2ccccc2)c[n+]2ccsc12)c1ccccc1	-4.0	104.0	102.0	-11.4	i	i	nt	nt	nt
CC(=O)N=c1c(C#N)cc2c(=O)n3ccccc3nc2n1CCCOC(C)C	-23.0	82.0	82.0	9.8	i	i	nt	nt	nt
Cc1ccnc(NC(=O)Cc2ccc(F)cc2)n1	-4.0	87.0	95.0	-13.8	i	i	nt	nt	nt
O=C(N/C(=C/c1cccc([N+](=O)[O-])c1)C(=O)N1CCOCC1)c1ccc(Br)cc1	-4.0	97.0	101.0	-6.4	i	i	nt	nt	nt
CC(=O)N1CCC2(CC1)NC(=O)N(c1ccccc1)N2	-12.0	89.0	102.0	149.3	i	i	nt	nt	nt
Cc1ccccc1Nc1cc(C)c2c(O)cccc2n1	-7.0	75.0	57.0*[inhibitor]	-1.6	i	i	115.0	16.0	100.0
CC1(C)Cc2cccc(OCC(=O)Nc3cccnc3)c2O1	9.0	122.0	130.0*	-11.4	i	i	98.0	-4.0	99.0
CC(C)CC(=O)NC(=S)Nc1nc(-c2ccc(Cl)cc2)cs1	0.0	104.0	155.0*	-2.3	i	i	102.0	0.0	100.0
COc1ccc(CCN2C(=O)CCC2(C)C(=O)NC2CCCC2)cc1OC (stereo not drawn)	-16.0	45.0*[inhibitor]	35.0*[inhibitor]	nt	i	i	101.0	-1.0	100.0
O=S(=O)(c1ccccc1)N1CCN(C(=S)Nc2ccc(F)cc2)CC1	0.0	103.0	134.0*	105.3	i	i	100.0	5.0	99.0
S=c1[nH]nc(-c2ccc(Cl)cc2)n1CCCN1CCOCC1	431.0*	119.0	118.0	-19.4	i	i	100.0	-6.0	103.0
CNC(=O)c1cccn1-c1ccsc1C(=O)OC	-5.0	98.0	99.0	-8.0	i	i	nt	nt	nt
O=C(Nc1nnc(-c2ccncc2)o1)c1ccccc1F	19.0	112.0	129.0*	-1.4	i	i	99.0	-5.0	104.0
NC1=NN=C(c2ccc3c(c2)OCCO3)CS1	-84.0	1.0*[inhibitor]	1.0*[inhibitor]	7.4	i	i	94.0	-8.0	96.0
CCOC(=O)C1C(=O)OC(C)(C)C1C(C)C(=O)c1ccc(C)cc1C (stereo not drawn)	-26.0	-2.0*[inhibitor]	1.0*[inhibitor]	-31.8	i	i	96.0	15.0	102.0
COc1ccc(C(CCNCc2ccc(OC(C)C)cc2)C(C)C)cc1 (stereo not drawn)	15.0	126.0	102.0	35.0	i	i	nt	nt	nt
SMILES	MEKK2mut PB1 HTS	MEKK2wt PB1 HTS	MEKK3 PB1 HTS	SUMO Mot1 rescue	CHT allo act	CHT block	MEKK2wt confirm	MEKK2mut confirm	MEKK3-MEK5 inh
COC(=O)c1scc(C)c1NS(=O)(=O)c1ccc(NC(C)=O)cc1	-3.0	97.0	99.0	-3.0	i	i	nt	nt	nt
Cc1cc(Cl)c2oc(C(=O)N3CCN(c4ccncc4)CC3)c(C)c2c1	25.0*	147.0*	106.0	450.2*	i	i	153.0	30.0	111.0
O=c1[nH]c(C(F)(F)F)nc2c1nnn2Cc1ccccc1F	6.0	115.0	112.0	0.7	i	i	nt	nt	nt
O=[N+]([O-])c1ccc(C[n+]2ccccc2)cc1	nt	nt	nt	3.7	i	i	nt	nt	nt
CCCCCCCCCCCCN1C/C(=C\C(=O)OCC)c2cc(C(F)(F)F)ccc2S1(=O)=O	51.0*	67.0*	109.0	-11.9	i	i	98.0	-2.0	96.0
Cn1nc(C(=O)NCC2CCCO2)c2ccccc2c1=O (stereo not drawn)	-5.0	86.0	82.0*[inhibitor]	-2.8	i	i	103.0	1.0	102.0
N#CC1(C#N)C(c2ccccc2)OC23CCCCC2C1(C#N)C(=N)O3 (stereo not drawn)	-1.0	104.0	140.0*	-15.2	i	i	111.0	4.0	110.0
Cc1ccc(CSc2nnc(-c3ccc(NS(=O)(=O)c4ccccc4)cc3)o2)cc1	3.0	26.0*[inhibitor]	21.0*[inhibitor]	306.7	i	i	100.0	-8.0	102.0
CCc1nnc(NC(=O)/C=C/c2ccco2)s1	2.0	111.0	131.0*	16.0	i	i	88.0	-3.0	82.0
CN(CC(=O)Nc1ccc(F)cc1)C(=O)Cn1nnc(-c2ccccc2)n1	6.0	104.0	99.0	10.5	i	i	nt	nt	nt
OC(COCC1COc2ccccc2O1)CN1CCN(c2ccccn2)CC1 (stereo not drawn)	24.0*	117.0	114.0	-8.1	i	i	106.0	7.0	107.0
Cc1cc(C)c2nc3sc(C(=O)N4CCOCC4)c(N)c3cc2c1	-13.0	17.0*[inhibitor]	29.0*[inhibitor]	49.8	i	i	102.0	0.0	97.0
CC(=O)N1CCN(CC(=O)O)CC1	-12.0	92.0	98.0	1.1	i	i	nt	nt	nt
